Records with an inconclusive call do not appear. Entries that show only a call come without a potency. Active and inactive are the calls of the source. Unless noted, the call rests on the fitted dose curve; in most records, active means well fitted curve in the direction sought with a large enough effect in the repeat runs; inconclusive means weak or mixed curves; inactive means no such curve, though single readings can be large; an effect the other way counts as inactive or inconclusive.
Experiments:
[1] = qHTS assay to identify small molecule antagonists of the glucocorticoid receptor (GR) signaling pathway - cell viability counter screen (AID 720693); settings: GR-bla HeLa viability, CellTiter-Glo luminescence, 18 h, with 5 nM dexamethasone present; series mostly up to 58.5 µM; further: nearly all actives have a fitted effect of over 55% in size
[2] = qHTS assay for identifying genotoxic compounds that show differential cytotoxicity against isogenic chicken DT40 cell lines with known DNA damage response pathways - wild type cell line (AID 743012); settings: DT40 wild type chicken cells viability, CellTiter-Glo, 40 h; series mostly up to 68.4 µM; further: nearly all actives have a fitted effect of over 60% in size; further: potency means the concentration at half of the fitted maximal effect
Summary of the method: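 Cytotoxicity in repair-proficient parental chicken DT40 cells serves as the comparator for Rad54/Ku70- and Rev3-deficient lines. Cells were exposed to compounds for 40 h at 37 C/5% CO2, and ATP-based luminescence (CellTiter-Glo) measured viability.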

[3] = qHTS assay for identifying genotoxic compounds that show differential cytotoxicity against isogenic chicken DT40 cell lines with known DNA damage response pathways - Rev3 mutant cell line (AID 743014); settings: chicken DT40 Rev3-/- viability, CellTiter-Glo, 40 h; series mostly up to 68.4 µM; further: nearly all actives have a fitted effect of over 55% in size; further: potency means the concentration at half of the fitted maximal effect
[4] = qHTS assay to identify small molecule antagonists of the androgen receptor (AR) signaling pathway - cell viability counter screen (AID 743033; further: nearly all actives have a fitted effect of over 45% in size; further: potency means the concentration at half of the fitted maximal effect); settings: AR-bla HEK293 viability, CellTiter-Glo luminescence, 16 h; series mostly up to 58.5 µM
[5] = qHTS assay to identify small molecule antagonists of the androgen receptor (AR) signaling pathway using the MDA cell line - cell viability counter screen (AID 743041; further: nearly all actives have a fitted effect of over 45% in size); settings: MDA-kb2 viability, CellTiter-Fluor, 16 h, cells co-treated with R1881 androgen agonist; series mostly up to 70.3 µM
Summary of the method: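 Cytotoxicity counter screen: MDA-kb2 AR-luc cells, compound + R1881, 16 h, 37C, 0% CO2; CellTiter-Fluor added at 15.5 h, fluorescence read after 30 min.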

[6] = qHTS assay for identifying genotoxic compounds that show differential cytotoxicity against isogenic chicken DT40 cell lines with known DNA damage response pathways - Rad54/Ku70 mutant cell line (AID 743015); settings: DT40 Rad54/Ku70 mutant viability, CellTiter-Glo, 40 h; series mostly up to 66.8 µM; further: nearly all actives have a fitted effect of over 60% in size; further: potency means the concentration at half of the fitted maximal effect
[7] = target: Androgen receptor (Homo sapiens) (UniProt P10275); experiment: qHTS assay to identify small molecule agonists of the androgen receptor (AR) signaling pathway using the MDA cell line (AID 743040; further: nearly all actives have a fitted effect of over 20% in size); settings: MDA-kb2 AR-luc cells, MMTV luciferase, 16 h; series mostly up to 70.3 µM
Androgen receptor (Homo sapiens), sequence (P10275 whole entry, looked up): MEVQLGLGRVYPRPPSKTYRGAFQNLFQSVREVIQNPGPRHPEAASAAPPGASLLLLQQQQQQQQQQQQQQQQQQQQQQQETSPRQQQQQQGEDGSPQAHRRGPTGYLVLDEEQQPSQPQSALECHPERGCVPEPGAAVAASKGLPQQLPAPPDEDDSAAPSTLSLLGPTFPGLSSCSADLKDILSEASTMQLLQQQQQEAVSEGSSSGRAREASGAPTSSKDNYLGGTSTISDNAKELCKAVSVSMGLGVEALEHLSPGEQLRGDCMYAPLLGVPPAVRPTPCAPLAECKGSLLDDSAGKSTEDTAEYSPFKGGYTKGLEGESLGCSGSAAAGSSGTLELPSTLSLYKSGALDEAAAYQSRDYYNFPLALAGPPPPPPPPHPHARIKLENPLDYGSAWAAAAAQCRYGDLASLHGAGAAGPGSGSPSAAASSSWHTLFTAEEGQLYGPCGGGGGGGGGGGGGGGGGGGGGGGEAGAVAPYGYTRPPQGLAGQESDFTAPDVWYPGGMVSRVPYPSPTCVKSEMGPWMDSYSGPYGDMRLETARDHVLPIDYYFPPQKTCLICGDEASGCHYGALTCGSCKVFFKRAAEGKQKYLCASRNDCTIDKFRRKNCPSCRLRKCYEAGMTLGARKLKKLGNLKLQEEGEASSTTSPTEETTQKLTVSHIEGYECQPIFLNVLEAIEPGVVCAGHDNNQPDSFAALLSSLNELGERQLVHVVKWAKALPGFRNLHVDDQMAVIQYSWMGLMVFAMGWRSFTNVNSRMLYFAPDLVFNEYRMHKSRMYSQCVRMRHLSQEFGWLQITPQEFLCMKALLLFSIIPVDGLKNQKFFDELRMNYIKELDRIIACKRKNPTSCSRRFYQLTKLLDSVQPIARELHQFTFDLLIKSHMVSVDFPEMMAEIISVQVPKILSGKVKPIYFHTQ
Summary of the method: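 Luciferase read-out, ONE-Glo, 30 min RT. Cells: MDA-kb2 AR-luc, MMTV promoter with AR and GR response elements. Compound exposure 16 h, 37C, 0% CO2, after 5 h pre-incubation. qHTS agonist mode.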

[8] = target: Androgen receptor (Homo sapiens) (UniProt P10275); experiment: qHTS assay to identify small molecule antagonists of the androgen receptor (AR) signaling pathway (AID 743035; active means well fitted inhibition curve with a large enough effect in the signal ratio in the repeat runs, not every such curve was filed as active; the % refers to the signal ratio; further: potency means the concentration at half of the fitted maximal effect); settings: HEK293 AR-UAS-bla, R1881-stimulated, beta-lactamase FRET, 16 h; series mostly up to 58.5 µM
Summary of the method: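 Steps: seed AR-UAS-bla GripTite HEK293 cells, incubate 4 h at 37C; pin in test compound, then add agonist R1881; incubate 16 h at 37C; add LiveBLAzer B/G FRET substrate, 2 h at room temperature; read fluorescence.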

[9] = target: Androgen receptor (Homo sapiens) (UniProt P10275); experiment: qHTS assay to identify small molecule agonists of the androgen receptor (AR) signaling pathway (AID 743036; active means well fitted activation curve with a large enough effect in the signal ratio in the repeat runs, with a control signal flat, not every such curve was filed as active; the % refers to the signal ratio); settings: HEK293 AR-UAS-bla GripTite, beta-lactamase FRET ratio, 16 h; series mostly up to 62.4 µM
Summary of the method: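 Screening used 2,000 AR-bla HEK293 cells per well, treated 16 h at 37C with test compounds in DMSO alongside positive and DMSO-only controls; beta-lactamase activity was then read by LiveBLAzer B/G FRET fluorescence after 2 h at room temperature.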

With `O=C(CC(=O)c1ccccc1)c1ccccc1` the Potency [1] was “inactive”, the Potency [2] was 36.9 µM (active) and the Potency [3] was 26.2 µM (active). The Potency [4] was “inactive” and the Potency [5] was “inactive”.
In the case of `O=C(/C=C/c1ccc(O)c(O)c1)O[C@@H]1C[C@](O)(C(=O)O)C[C@@H](O)[C@H]1O`, the Potency [1] is reported as “inactive”, the Potency [2] is reported as “inactive” and the Potency [3] is reported as “inactive”. For the same compound, the Potency [6] was “inactive” and the Potency [5] was “inactive”.
In the case of `Oc1ccc(C(O)CNCCCCCCNCC(O)c2ccc(O)c(O)c2)cc1O` (stereo not drawn), the Potency [1] is reported as “inactive”, the Potency [2] is reported as 26.6 µM (active) and the Potency [3] is reported as 29.8 µM (active). The Potency [4] was “inactive”.
For `Cc1cc(O)ccc1N`, the Potency [1] was “inactive”, the Potency [2] was 13.8 µM (active) and the Potency [3] was 6.14 µM (active). The Potency [7] was “inactive”.
In the case of `Cn1sccc1=O`, the Potency [1] is reported as “inactive”, the Potency [2] is reported as 2.43 µM (active) and the Potency [3] is reported as 3.06 µM (active). The Potency [6] was 4.86 µM (active) and the Potency [5] was “inactive”.
For `Oc1ccc2c(c1)OCO2`, the Potency [1] was “inactive”, the Potency [2] was 54 µM (active) and the Potency [3] was 54 µM (active). The Potency [4] was “inactive” and the Potency [5] was “inactive”.
With `Cc1ccc(C)o1` the Potency [1] was “inactive”, the Potency [2] was “inactive” and the Potency [3] was “inactive”. For the same compound, the Potency [6] was “inactive” and the Potency [5] was “inactive”.
With `CC1(C)[C@H]2CC[C@]1(C)[C@H](O)C2` the Potency [1] was “inactive”, the Potency [2] was “inactive” and the Potency [3] was “inactive”. The Potency [6] was “inactive” and the Potency [5] was “inactive”.
With `CCCCc1cc2ccccc2c(OCCN(C)C)n1` the Potency [1] was “inactive”, the Potency [2] was 6.39 µM (active) and the Potency [3] was 9.02 µM (active). For the same compound, the Potency [4] was “inactive” and the Potency [5] was “inactive”.
For `CCCCOc1ccc(CC(=O)NO)cc1`, the Potency [1] was “inactive”, the Potency [3] was 12.7 µM (active) and the Potency [4] was “inactive”. The Potency [5] was “inactive”.
In the case of `CCCCCOC(=O)COc1cc(N2C(=O)C3=C(CCCC3)C2=O)c(F)cc1Cl`, the Potency [1] is reported as “inactive”, the Potency [3] is reported as “inactive” and the Potency [4] is reported as “inactive”. For the same compound, the Potency [5] was “inactive”.
With `CC(C)(C)c1cc(O)c(C(C)(C)C)cc1O` the Potency [2] was 12.2 µM (active), the Potency [3] was 13.7 µM (active) and the Potency [6] was 13.7 µM (active). For the same compound, the Potency [8] was 43.6 µM (active), the outcome [9] was “inactive” and the Potency [7] was “inactive”. For the same compound, the Potency [5] was “inactive”.
For `CN(c1nccc(=O)[nH]1)C1CCN(c2nc3ccccc3n2Cc2ccc(F)cc2)CC1`, the Potency [2] was “inactive”, the Potency [3] was “inactive” and the Potency [6] was “inactive”. For the same compound, the Potency [4] was “inactive” and the Potency [5] was “inactive”.
For `C=CC(=O)OCC(C)OCC(C)OCC(C)OC(=O)C=C` (stereo not drawn), the Potency [2] was 15.4 µM (active), the Potency [3] was 19.3 µM (active) and the Potency [6] was 17.2 µM (active). For the same compound, the Potency [4] was 54.9 µM (active) and the Potency [5] was “inactive”.

Reference: PubChem BioAssay (Tox21)
